Mtb betalactam = beta-lactam sensitization of Mtb H37Rv; M. tuberculosis H37Rv growth with meropenem, percent inhibition; inhibition, % at 25 µM; hit rate 0.27% among 330,000; call rule not given here;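 note: growth measured after seven days incubation then overnight dye step; 0% = bacteria only wells and 100% = bacteria with antibiotic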
FBA Mtb inh = inhibitors of M. tuberculosis fructose-bisphosphate aldolase; P9WQA3; AID 588726; hit rate 2.3% among 360,000; purified M. tuberculosis FBA, fluorescence read-out; inhibition, % at 1 µM;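 note: 0% = vehicle and 100% = reference inhibitor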
Rv3671c protease = inhibitors of M. tuberculosis serine protease Rv3671c | P9WHR9 | hit rate 0.048% among 320,000 | AID 2606 | inhibition, % at 5.96 µM; in the data active = inhibition above about 38%;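 note: extracellular domain of Rv3671c used as enzyme; 0% = enzyme with DMSO and 100% = no enzyme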
SSB-PriA inh = blocks PriA binding to SSB C-terminal tail. inhibition, % at 33 µM. AID 1272365. hit rate 0.6% among 430,000. AlphaScreen SSBct-PriA binding, biotinylated peptide; in the data active = inhibition mostly above about 37%, no sharp cut-off; inactive = mostly below about 20%;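 note: plate controls were negative control peptide for no effect and reference peptide for full effect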
GDH-TPI counter-1 = counter-screen for M. tuberculosis FBA inhibitors: GDH-TPI coupled enzymes. GDH-TPI coupled enzyme counterscreen, NADH absorbance. inhibition, % at 4.8 µM. hit rate 1.2% among 360,000; in the data active = inhibition above about 30%;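 note: 0% = DMSO wells and 100% = wells lacking the enzyme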
UGM FP inh = Mtb UDP-galactopyranose mutase inhibition. P9WIQ1. hit rate 0.06% among 320,000. AID 504406. inhibition, % at 10 µM. purified UGM, fluorescence polarization probe displacement; in the data active = inhibition above about 10%, passing the limit was not always enough
Target sequence (P9WIQ1 whole entry, looked up): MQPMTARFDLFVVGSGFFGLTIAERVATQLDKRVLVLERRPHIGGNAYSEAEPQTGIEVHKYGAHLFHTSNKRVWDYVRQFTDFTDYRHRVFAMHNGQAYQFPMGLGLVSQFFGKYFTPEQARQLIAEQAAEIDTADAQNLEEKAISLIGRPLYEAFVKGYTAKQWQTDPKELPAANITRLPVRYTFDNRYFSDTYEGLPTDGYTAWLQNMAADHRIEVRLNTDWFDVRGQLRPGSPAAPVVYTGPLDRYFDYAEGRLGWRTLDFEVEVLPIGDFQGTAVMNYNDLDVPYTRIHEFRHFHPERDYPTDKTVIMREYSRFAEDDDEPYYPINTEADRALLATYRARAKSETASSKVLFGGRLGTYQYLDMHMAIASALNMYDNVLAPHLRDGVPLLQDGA
Mtb FBA inh conf = confirmation of M. tuberculosis fructose-bisphosphate aldolase inhibitors. shares compounds with FBA Mtb inh. purified M. tuberculosis FBA, fluorescence read-out. inhibition, % at 1 µM. hit rate 78% among 5,600. AID 651616;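 note: 0% = vehicle wells and 100% = reference inhibitor wells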
GDH-TPI counter-2 = GDH-TPI inhibition counter-screen for FBA inhibitors; inhibition, % at 1 µM; hit rate 81% among 5,600; shares compounds with FBA Mtb inh; GDH-TPI coupled enzyme counterscreen, fluorescence; AID 652141; in the data active = inhibition above about 10%
GDH-TPI DR = counter-screen for M. tuberculosis FBA inhibitors: GDH-TPI dose response | shares compounds with FBA Mtb inh | GDH-TPI coupled enzyme assay, fluorescence, artifact counterscreen | IC50, µM | hit rate 79% among 170; call rule not given here
* marks the source's active call; other numbers are inactive results; ? = inconclusive; / = not tested or not shown; + = active, no number. This is a sample that favours compounds with a hit; in the whole collection about 3.2% have one here. Cut-off read from the data, not from the text of the source, unless noted: active = inhibition above about 27%; inactive = the rest.

SMILES | Mtb betalactam | FBA Mtb inh | Rv3671c protease | SSB-PriA inh | GDH-TPI counter-1 | UGM FP inh | Mtb FBA inh conf | GDH-TPI counter-2 | others
COc1ccc(CNC(=O)C[C@H]2C[C@H](C(=O)N3CCOCC3)[C@@]3(C)c4[nH]c5cc(-c6ccco6)ccc5c4CCN3C2=O)cc1OC | / | 36* | / | -8 | 1 | / | + | +
Cc1nc2ccccc2c(=O)n1Cc1cccnc1 | / | / | / | 11 | / | / | / | /
O=C(COc1ccc2c3c(c(=O)oc2c1)CCC3)N[C@@H](Cc1ccccc1)C(=O)O | -1 | 27* | 0 | -1 | 21 | 2 | 9 | -6
Cc1[nH]c2ccccc2c1/C=N/n1cnnc1 | -9 | 1 | 1 | / | 24 | -1 | / | /
O=C(OCc1cc(-c2ccco2)on1)C1c2ccccc2Oc2ccccc21 | / | / | / | 9 | / | / | / | /
CCCCSc1nc2sc3c(c2c(=O)n1-c1ccccc1)CCN(C)C3 | ? | 4 | -2 | -1 | 21 | 1 | / | /
Cc1cc(=O)oc2c3c(ccc12)OC/C3=N/N | -3 | 94* | -3 | / | 15 | -3 | + | +
COc1cc(CNCCc2c[nH]c3ccccc23)cc(OC)c1OC | / | -4 | / | / | 3 | / | / | /
CCOC(=O)c1csc(NC(=O)c2ccn(CC)n2)n1 | / | / | / | 9 | / | / | / | /
Nc1cc2ccncc2c2ccccc12 | 12 | 102* | 6 | -8 | 7 | 0 | + | +
Cc1ccc2nc(Cl)cc(=O)n2c1 | / | 45* | / | -16 | 26 | / | 130* | 88*
O=C(NN=Cc1ccco1)c1ccc(NC(=O)C2CCCCC2)cc1 | / | / | / | -1 | / | / | / | /
COc1cccc(NC(=O)CCC(=O)Nc2ccc3nc(N4CCOCC4)cc(C)c3c2)c1 | 0 | 66* | 1 | 1 | -5 | 0 | 125* | 95*
O=C(CN1CCN(Cc2nc3ccccc3n2Cc2ccccc2)CC1)Nc1ccccc1F | / | / | / | 12 | / | / | / | /
COc1ccc(-c2cc(C(=O)NCC3CCCO3)c3ccccc3n2)cc1 (stereo not drawn) | 3 | 46* | 2 | -2 | 9 | 2 | 178* | 173*
CS(=O)(=O)Nc1ccccc1C(=O)NCC1(N2CCCCC2)CCCCC1 | -8 | 45* | 5 | 4 | -2 | 4 | 9 | -5
COCCCNC(=O)c1cn(CCOC)c(=O)c2c1c1ccccc1n2C | -5 | 37* | 4 | -2 | 11 | 1 | 90* | 96*
COc1ccc(OC)c(/C=N/NC(=O)c2[nH]nc3c2CCc2ccccc2-3)c1 | -1 | 45* | -9 | / | 15 | 3 | + | +
COc1ccccc1-c1cc(C(F)(F)F)nc(S(=O)(=O)CCCC(=O)N2CCOCC2)n1 | 94 | 3 | -9 | -15 | 12 | 5 | / | /
COCc1nnc(NC(=O)c2ccccc2Oc2ccccc2)s1 | -2 | 73* | 6 | -19 | 8 | -1 | 158* | 119*
COc1ccc(Nc2nc(Nc3ccc(OC)cc3)nc(SC3=NCCS3)n2)cc1 | 0 | 41* | -18 | -19 | -5 | -1 | 116* | 77*
CCNC(=O)COc1ncnc2scc(-c3ccc(F)cc3)c12 | -4 | -5 | -8 | -14 | -12 | 3 | / | /
O=S(=O)(Cc1ccccc1)NCCn1ccnc1-c1ncccn1 | / | / | / | -17 | / | / | / | /
Cc1ccc(C)n1-c1ccc(C(=O)Nc2nc(-c3ccccn3)cs2)cc1 | / | / | / | 81 | / | / | / | /
CCCn1nc2cc(C(=O)NCCCCc3ccccc3)ccc2c1OCC | / | 53* | -6 | 9 | 9 | -1 | 132* | 104*
SMILES | Mtb betalactam | FBA Mtb inh | Rv3671c protease | SSB-PriA inh | GDH-TPI counter-1 | UGM FP inh | Mtb FBA inh conf | GDH-TPI counter-2 | others
COc1ccc2cc(C(=O)N3CCN(Cc4ccc5c(c4)OCO5)CC3)[nH]c2c1 | 2 | 2 | -5 | -13 | -5 | 1 | / | /
C=CCNC(=O)c1cc2c(=O)n3cccc(C)c3nc2s1 | 6 | 93* | -7 | -2 | 18 | -1 | 165* | 133*
CCC(C)NC(=O)c1ccc2c(=O)n(C)c3nnc(SCC(=O)Nc4ccc(C)c(F)c4)n3c2c1 (stereo not drawn) | / | / | / | 0 | / | / | / | /
COc1cccc(NC(=O)NNC(=O)COc2ccc3ccccc3c2)c1 | -3 | 37* | 4 | -7 | 10 | -1 | + | +
O=C(COC(=O)c1cc(-c2ccccc2)nc2ccccc12)c1ccc([N+](=O)[O-])cc1 | / | / | / | 16 | / | / | / | /
COc1ccc(-c2cc(C(F)(F)F)n3nc(C(=O)O)nc3n2)cc1 | -3 | 23 | 9 | -3 | 28 | 1 | / | /
O=c1nc2c(-c3ccccc3F)n[nH]n2c2ccccc12 | 12 | 49* | 10 | 9 | -2 | 2 | 77* | 57*
Cc1cc(OCC(=O)NC(Cc2ccc(Cl)cc2)C(=O)O)c2c3c(c(=O)oc2c1)CCCC3 (stereo not drawn) | -7 | 70* | 2 | 3 | 14 | 1 | 0 | -4
N=c1c(C(=O)NCCc2ccccc2)cc2c(=O)n3ccccc3nc2n1Cc1ccco1 | 7 | 30* | -7 | -5 | 3 | 2 | + | 163*
O=C(COc1ccc(Cl)cc1Cl)NCc1cc(-c2ccncc2)n(C2CCCC2)n1 | / | / | / | -17 | / | / | / | /
CC1CCN(c2nc3c(cc2C#N)COC(C)(C)C3)CC1 | -11 | 40* | -1 | -34 | 3 | 0 | 91* | 63*
O=C(Cn1ccc(C(F)(F)F)n1)N/N=C/c1ccc(N2CCOCC2)cc1 | 0 | 39* | 1 | / | 31 | 1 | 127* | 102*
CC1(C)CCC[C@]2(C)[C@H]3CC(=O)O[C@]3(C)CC[C@@H]12 | 0 | 91* | -4 | -10 | -3 | -1 | 197* | 147*
O=C(Nc1ccccc1F)N1CCS[C@H](c2ccccc2Cl)CC1 | / | / | / | -4 | / | / | / | /
CCCCC(CC)Cn1c(N)c(C#N)c2nc3ccccc3nc21 (stereo not drawn) | 1 | 50* | -11 | -3 | 10 | -1 | 7 | -5
CN1CCN(C(=O)CCN2C(=O)S/C(=C/c3ccc(Cl)cc3)C2=O)CC1 | 0 | 0 | -3 | -13 | 22 | -1 | / | /
CCOCC(=O)NCC1CC(=O)N(c2ccc(C)cc2)C1 (stereo not drawn) | / | / | / | -11 | / | / | / | /

High-throughput results (PubChem)
